Compound activity deposited in PubChem by NMMLSC.
Only some compounds are listed: those with a hit (about 0.92% of all), similar ones and a draw of the others.
LAP4 TOR yeast = yeast TOR pathway LAP4-GFP modulation; S. cerevisiae LAP4-GFP multiplex, flow cytometry GFP, 3 h; median GFP as percent of DMSO wells; GFP response vs DMSO, % at 10 µM; hit rate 0.34% among 320,000; AID 2023;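 active = GFP response vs DMSO above a set limit, about the screen mean plus 3 SD, cut at about 150% in these data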
CIT2-GFP yeast = modulators of TOR pathway CIT2-GFP in S. cerevisiae. S. cerevisiae CIT2-GFP strain, flow cytometry, 3 h; 100 means same as DMSO wells. GFP response vs DMSO, % at 10 µM. hit rate 0.065% among 320,000. AID 2029;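 active = GFP response relative to DMSO above a set limit, near the screen mean plus 3 SD, cut at about 150% in these data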;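 note: ratio of well median GFP fluorescence to mean of DMSO wells on the plate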
RPL19A TOR yeast = modulators of TOR pathway RPL19A-GFP in S. cerevisiae. S. cerevisiae RPL19A-GFP strain, flow cytometry, 3 h; stronger effect = lower value. percent response vs DMSO, % at 10 µM. hit rate 0.3% among 330,000;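 active = percent response vs DMSO below 50%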;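 note: median channel GFP fluorescence of the barcoded RPL19A-GFP strain; ratio of sample median GFP to plate DMSO average so 100% = DMSO; lower means less RPL19A-GFP as with rapamycin TOR inhibition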
AGP1 TOR yeast = yeast TOR pathway AGP1-GFP modulation | S. cerevisiae AGP1-GFP multiplex flow cytometry, 3 h; GFP as percent of DMSO wells | GFP response vs DMSO, % at 10 µM | hit rate 0.02% among 320,000;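 active = GFP response relative to DMSO above a set limit, near screen average plus 3 SD, cut at about 150% in these data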;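 note: median GFP channel fluorescence of the gated AGP1 strain per well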
MEP2-GFP yeast = yeast TOR pathway MEP2-GFP modulation | S. cerevisiae MEP2-GFP strain, flow cytometry GFP, 3 h; 100% = DMSO control level | GFP response vs DMSO, % at 10 µM | hit rate 0.51% among 330,000;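 active = GFP response versus DMSO above a set limit, roughly screen mean plus 3 SD, cut at about 180% in these data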;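 note: median GFP fluorescence of the barcode-gated MEP2-GFP cells per well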
LAP4 cherry2 = yeast LAP4-GFP modulation, second cherry pick; hit rate 20% among 590; S. cerevisiae LAP4-GFP strain, flow cytometry GFP, 3 h; shares compounds with LAP4 TOR yeast; GFP response vs DMSO, % at 10 µM;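 active = GFP signal as percent of the solvent control above about 150%, meaning raised reporter expression, limit read from the data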;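 note: ratio of well median GFP fluorescence to plate DMSO mean so 100% = DMSO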
MEP2-GFP pick2 = yeast MEP2-GFP modulation, second cherry pick. shares compounds with LAP4 TOR yeast. S. cerevisiae MEP2-GFP strain, flow cytometry GFP, 3 h. GFP response vs DMSO, % at 10 µM. hit rate 10% among 590. AID 2622;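 active = GFP signal above 150% of the solvent control wells, that is a rise of more than half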;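 note: median channel GFP fluorescence of all gated yeast cells per well; ratio of median GFP to plate DMSO average so 100% = DMSO level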
RPL19A-GFP pick2 = second confirmation of modulators of TOR reporter RPL19A-GFP in yeast; S. cerevisiae RPL19A-GFP strain, flow cytometry GFP, 3 h; stronger effect = lower value; 100% means same as DMSO wells; GFP response vs DMSO, % at 10 µM; hit rate 3% among 590; shares compounds with LAP4 TOR yeast;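 active = under 65% GFP response relative to DMSO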;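 note: median GFP channel fluorescence per well over the all cells gate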
CIT2-GFP pick2 = second confirmation of modulators of TOR reporter CIT2-GFP in yeast | AID 2624 | hit rate 8% among 590 | shares compounds with LAP4 TOR yeast | S. cerevisiae CIT2-GFP strain, flow cytometry GFP, 3 h; DMSO control wells read 100% | GFP response vs DMSO, % at 10 µM;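 active = GFP response vs DMSO above about 150%, limit read from the data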;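 note: median green fluorescence per well over all gated yeast cells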
AGP1-GFP pick2 = yeast AGP1-GFP TOR reporter modulation, second cherry pick; S. cerevisiae AGP1-GFP strain, flow cytometry GFP, 3 h; shares compounds with LAP4 TOR yeast; AID 2643; percent response vs DMSO, % at 10 µM; 590 tested, under 10 active;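 active = over 150 percent of DMSO response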;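 note: median GFP channel fluorescence over all cells without mother daughter split; sample median GFP divided by mean DMSO control so 100% equals DMSO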
s288c autofluor = compound is autofluorescent in yeast s288c cells; S. cerevisiae s288c, 520 nm autofluorescence, flow cytometry, 3 h; stronger effect = higher value; zero means same as solvent-only cells; fluorescence change (kMESF span) at 33 µM; AID 2757; 610 tested, under 10 active; shares compounds with LAP4 TOR yeast;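 active = fluorescence span over the dose series, or activity score, above about 33, limit read from the data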
s288c autofl DR = yeast s288c autofluorescence artifact in dose response | shares compounds with LAP4 TOR yeast | S. cerevisiae s288c parental, compound autofluorescence, flow cytometry, 3 h | fluorescence change (span) at 33 µM | 110 tested, under 10 active;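 active = fluorescence change span, or the activity score built from it, above 25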
TORC1 bypass = compounds blocking wildtype yeast growth but not TORC1 bypass cells; shares compounds with LAP4 TOR yeast; S. cerevisiae BY4741 spot growth rating, 48-72 h; stronger effect = lower value; growth rating (0-3) at 30 µM; 120 tested, under 10 active; AID 504456;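 active = growth rating at most 1 for wild type yeast while the TORC1 bypass strain still grows fully, rated 3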
* hit, by the source's call; nt = no result given.

SMILES | LAP4 TOR yeast | CIT2-GFP yeast | RPL19A TOR yeast | AGP1 TOR yeast | MEP2-GFP yeast | others
CCCN(C(=O)c1cccc(S(=O)(=O)N2CCN(C)CC2)c1)c1c(N)n(Cc2ccccc2)c(=O)[nH]c1=O | 103.4 | 92.4 | 98.2 | 103.5 | 96.3
COCCCN1C(=O)C(=O)/C(=C(/O)c2ccc(S(=O)(=O)N3CCOCC3)cc2)C1c1cccc(Cl)c1 (stereo unspecified) | 100.8 | 97.0 | 102.6 | 104.9 | 97.3
Cc1cc(C)nc(Nc2n[nH]c(COc3ccc4ccccc4c3)n2)n1 | 104.9 | 93.4 | 96.0 | 100.7 | 104.1
CC(=O)c1ccc(N2CCN(C(=O)c3ccc(Br)cc3)CC2)c(F)c1 | 161.7* | 89.7 | 103.4 | 121.2 | 110.0 | s288c autofluor=1.92;s288c autofl DR=0.52;TORC1 bypass=3
CN(C)c1ccc(N=Cc2nc(-c3ccccc3)oc2OC(=O)c2cccc(Cl)c2)cc1 | 95.4 | 105.5 | 104.6 | 102.5 | 98.8 | s288c autofluor=0.71
NC(=O)c1ccc(SCC(=O)OCC(=O)NCC2CCCCC2)c([N+](=O)[O-])c1 | 109.2 | 95.6 | 95.8 | 105.3 | 92.2
CCN(CC(=O)Nc1c(F)cccc1F)C(=O)COc1cccc2c1OC(C)(C)C2 | 185.0* | 77.5 | 83.1 | 107.8 | 82.8 | LAP4 cherry2=96.2;MEP2-GFP pick2=98.2;RPL19A-GFP pick2=100.0;CIT2-GFP pick2=106.3;AGP1-GFP pick2=102.2
O=C(Nc1nnc(-c2ccc(F)cc2)o1)c1cc(Cl)sc1Cl | 163.8* | 101.8 | 98.3 | 114.5 | 118.0 | LAP4 cherry2=167.3*;MEP2-GFP pick2=121.5;RPL19A-GFP pick2=112.2;CIT2-GFP pick2=139.1;AGP1-GFP pick2=104.4;s288c autofluor=0.7
O=C1CN(C(=O)N[C@@H](Cc2ccccc2)C(=O)N[C@@H](Cc2ccccc2)C(=O)O)c2ccccc2N1 | 102.1 | 93.1 | 98.7 | 96.8 | 101.8
N/C(=N\OC(=O)c1cc(Br)ccc1Cl)c1ccccn1 | 207.8* | 116.6 | 89.4 | 89.7 | 104.5 | s288c autofluor=1.2
C=CCOc1ccc(/C=C/C(=O)OCC(=O)NCCCc2ccccc2)cc1 | 100.5 | 95.4 | 96.8 | 103.0 | 113.5
Cc1cc2c(C)nc3ccccc3c2o1 | 91.7 | 102.4 | 64.4 | 26.6 | 170.4 | LAP4 cherry2=94.2;MEP2-GFP pick2=92.6;RPL19A-GFP pick2=102.7;CIT2-GFP pick2=107.1;AGP1-GFP pick2=97.8
O=C(Nc1ccc(Cl)cc1)C(Cl)C(=O)c1ccccc1 (stereo unspecified) | 107.3 | 102.2 | 102.3 | 97.1 | 90.3
O=C(CN1CCSC1=O)N1CCN(S(=O)(=O)c2ccccc2)CC1 | 91.2 | 89.4 | 92.8 | 93.9 | 97.1
O=C(Nc1nnc(-c2ccccc2)o1)c1cc(Cl)sc1Cl | 102.9 | 99.7 | 101.7 | 99.0 | 102.9
Cc1ccc(S(=O)(=O)c2ccc([N+](=O)[O-])cn2)cc1 | 145.8 | 83.7 | 76.8 | 94.9 | 100.5 | s288c autofluor=0.92;s288c autofl DR=0.57;TORC1 bypass=3
CCOC(=O)c1c(C)[nH]c(C(=O)COC(=O)c2ccc([N+](=O)[O-])o2)c1C | 87.0 | 113.4 | 102.8 | 97.1 | 104.6
CC(=O)OCC1=C(C(=O)O)N2C(=O)C(NC(=O)CC(C)c3ccccc3)C2SC1 (stereo unspecified) | 86.3 | 93.0 | 92.1 | 94.0 | 88.6
Cc1cc(-c2cc(C(=O)NCc3ccccc3)on2)nc(S(C)(=O)=O)n1 | 102.7 | 88.1 | 95.1 | 97.1 | 98.0 | LAP4 cherry2=101.9;MEP2-GFP pick2=98.2;RPL19A-GFP pick2=100.7;CIT2-GFP pick2=100.7;AGP1-GFP pick2=99.3
NC(=O)c1cc([N+](=O)[O-])ccc1N1CCN(Cc2ccccc2)CC1 | 94.5 | 103.7 | 104.1 | 103.3 | 110.1
O=C(NCc1ccccc1C(F)(F)F)C1CCC(=O)N(CCCc2ccccc2)C1 (stereo unspecified) | 95.9 | 94.9 | 94.4 | 95.3 | 99.2
COc1ccc(NC2CCCN(C(=O)CCN3Cc4ccccc4C3=O)C2)cc1 (stereo unspecified) | 104.4 | 105.4 | 102.7 | 109.0 | 101.0
Cc1ccccc1NS(=O)(=O)c1ccc(C(=O)N(C)CC(=O)Nc2ccccc2Br)cc1 | 89.0 | 83.6 | 91.4 | 93.4 | 91.9
CNc1nc(N)c([N+](=O)[O-])c(NCc2ccccc2)n1 | 91.2 | 102.2 | 104.0 | 106.1 | 104.1 | s288c autofl DR=0;TORC1 bypass=3
c1ccc(-c2n[nH]c(-c3ccccn3)n2)cc1 | 99.3 | 93.0 | 96.1 | 94.4 | 100.7
CC(C)(C)c1ccc(NC(=O)COC(=O)c2ccc([N+](=O)[O-])s2)cc1 | 211.2* | 95.3 | 69.7 | 46.4 | 168.0 | LAP4 cherry2=226.0*;MEP2-GFP pick2=223.0*;RPL19A-GFP pick2=85.7;CIT2-GFP pick2=131.2;AGP1-GFP pick2=79.8;s288c autofluor=4.51;s288c autofl DR=1.39;TORC1 bypass=0
CCCCS(=O)(=O)/C=C\C=C/S(=O)(=O)CCCC | 172.6* | 77.3 | 99.0 | 85.2 | 108.8 | LAP4 cherry2=214.4*;MEP2-GFP pick2=126.5;RPL19A-GFP pick2=93.7;CIT2-GFP pick2=143.6;AGP1-GFP pick2=99.8;s288c autofluor=1
O=C(Nc1ccc(NC(=O)c2cc3ccccc3o2)cc1)c1ccco1 | 92.7 | 100.5 | 105.6 | 97.7 | 105.0 | s288c autofluor=0.3
